# Tests used:
# Assay in all cases: DAPPL (digital affinity profiling via proximity ligation, sequencing); 10 mM Tris-HCl pH 7.5, 50 mM NaCl, 1 mM DTT, 4% glycerol, room temperature, 30 min; GST-TFs on glutathione beads, 16-mer random dsDNA library, 0.1% formaldehyde crosslink after washing; high values mean tight binding
# FLI1 = biological target: T1, FLI1 (Homo sapiens, UniProt Q01543 1-452); conditions: protein: recombinant; tags: N-terminal GST; dsDNA, one strand shown
# T1 sequence: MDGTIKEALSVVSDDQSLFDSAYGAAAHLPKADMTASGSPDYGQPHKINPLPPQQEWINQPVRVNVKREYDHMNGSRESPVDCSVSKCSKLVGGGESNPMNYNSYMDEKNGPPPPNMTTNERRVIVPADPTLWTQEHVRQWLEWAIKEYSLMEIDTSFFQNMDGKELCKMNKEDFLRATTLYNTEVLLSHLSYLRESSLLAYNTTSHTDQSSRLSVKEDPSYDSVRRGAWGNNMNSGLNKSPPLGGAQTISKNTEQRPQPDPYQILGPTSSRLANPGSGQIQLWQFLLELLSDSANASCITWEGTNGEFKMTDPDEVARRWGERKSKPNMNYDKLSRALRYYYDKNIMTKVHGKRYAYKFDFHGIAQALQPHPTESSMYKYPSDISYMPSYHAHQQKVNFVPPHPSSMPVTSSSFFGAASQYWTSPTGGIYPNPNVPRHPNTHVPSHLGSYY
# How it was run: (§1)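 A tag-only sample was pooled with DNA-barcoded human transcription factors that had been expressed in yeast as GST fusions and captured on glutathione beads. The pools were incubated for 30 min at room temperature with 200 nmole of a random double-stranded 16-mer DNA library in Tris/NaCl/DTT/glycerol buffer, then washed, crosslinked with 0.1% formaldehyde, proximity-ligated (BsaI/T4 ligase, 1 h, 37 °C), PCR-amplified and sequenced on an Illumina NextSeq500. Binding signal is each hexamer's read frequency for a factor divided by its frequency for the tag-only sample.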
# ELK1 = biological target: T2, ELK1 (Homo sapiens, UniProt P19419 1-428); conditions: protein: recombinant; tags: N-terminal GST; dsDNA, one strand shown
# T2 sequence: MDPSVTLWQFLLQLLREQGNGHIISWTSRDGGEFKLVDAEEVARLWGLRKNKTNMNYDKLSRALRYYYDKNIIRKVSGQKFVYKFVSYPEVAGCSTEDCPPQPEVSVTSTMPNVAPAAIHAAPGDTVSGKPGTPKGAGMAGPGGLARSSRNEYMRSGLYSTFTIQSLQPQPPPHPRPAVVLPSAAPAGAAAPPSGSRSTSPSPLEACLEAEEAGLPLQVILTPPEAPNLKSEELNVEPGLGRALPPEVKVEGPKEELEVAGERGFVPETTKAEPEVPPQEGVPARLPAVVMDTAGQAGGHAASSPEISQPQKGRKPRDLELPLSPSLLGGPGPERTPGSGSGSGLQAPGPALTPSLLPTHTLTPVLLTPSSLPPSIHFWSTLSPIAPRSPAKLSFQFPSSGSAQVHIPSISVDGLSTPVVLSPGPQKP
# How it was run: as §1
# GABPA = biological target: T3, GABPA (Homo sapiens, UniProt Q06546 1-454); conditions: protein: recombinant; tags: N-terminal GST; dsDNA, one strand shown
# T3 sequence: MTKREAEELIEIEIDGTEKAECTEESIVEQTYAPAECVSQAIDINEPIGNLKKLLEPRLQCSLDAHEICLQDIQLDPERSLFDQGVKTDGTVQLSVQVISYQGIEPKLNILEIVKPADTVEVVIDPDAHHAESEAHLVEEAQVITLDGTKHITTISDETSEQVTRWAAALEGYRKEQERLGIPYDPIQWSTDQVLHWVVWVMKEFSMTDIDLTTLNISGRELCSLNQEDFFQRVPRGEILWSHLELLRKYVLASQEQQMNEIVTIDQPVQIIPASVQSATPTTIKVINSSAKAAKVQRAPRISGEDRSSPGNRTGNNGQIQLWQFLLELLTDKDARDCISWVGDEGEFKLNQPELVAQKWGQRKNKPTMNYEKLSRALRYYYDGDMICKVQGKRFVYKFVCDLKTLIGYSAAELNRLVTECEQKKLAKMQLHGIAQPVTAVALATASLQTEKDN
# How it was run: as §1
# ERG = biological target: T4, ERG (Homo sapiens, UniProt P11308 1-479); conditions: protein: recombinant; tags: N-terminal GST; dsDNA, one strand shown
# T4 sequence: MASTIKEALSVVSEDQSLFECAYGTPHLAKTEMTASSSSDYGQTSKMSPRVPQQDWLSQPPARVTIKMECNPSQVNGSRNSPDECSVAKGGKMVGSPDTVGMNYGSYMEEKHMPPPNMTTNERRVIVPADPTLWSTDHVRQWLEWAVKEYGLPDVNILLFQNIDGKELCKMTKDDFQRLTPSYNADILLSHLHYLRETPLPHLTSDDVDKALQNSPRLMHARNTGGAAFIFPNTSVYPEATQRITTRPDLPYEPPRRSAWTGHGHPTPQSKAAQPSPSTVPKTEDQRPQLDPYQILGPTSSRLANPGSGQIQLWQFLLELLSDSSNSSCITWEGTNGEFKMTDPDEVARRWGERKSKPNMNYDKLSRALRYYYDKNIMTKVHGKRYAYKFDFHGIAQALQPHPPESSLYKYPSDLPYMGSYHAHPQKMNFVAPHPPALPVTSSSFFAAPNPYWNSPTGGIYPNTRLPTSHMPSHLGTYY
# How it was run: as §1
# ELF1 = ELF1 (Homo sapiens, UniProt P32519 1-619); conditions: protein: recombinant; tags: N-terminal GST; dsDNA, one strand shown
# How it was run: as §1
# EHF = biological target: T5, EHF (Homo sapiens, UniProt Q9NZC4 1-300); conditions: protein: recombinant; tags: N-terminal GST; dsDNA, one strand shown
# T5 sequence: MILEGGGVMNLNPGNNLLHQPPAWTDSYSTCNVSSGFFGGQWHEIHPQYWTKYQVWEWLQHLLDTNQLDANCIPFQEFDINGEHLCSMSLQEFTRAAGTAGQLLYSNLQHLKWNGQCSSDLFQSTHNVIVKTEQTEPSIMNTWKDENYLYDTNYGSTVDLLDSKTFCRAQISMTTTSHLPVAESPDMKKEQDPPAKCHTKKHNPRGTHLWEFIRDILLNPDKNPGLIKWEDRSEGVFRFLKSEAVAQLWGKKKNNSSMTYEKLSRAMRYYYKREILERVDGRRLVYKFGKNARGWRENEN
# How it was run: as §1
# SPI1 = SPI1 (Homo sapiens, UniProt P17947 1-270); conditions: protein: recombinant; tags: N-terminal GST; dsDNA, one strand shown
# How it was run: as §1
# SPIB = SPIB (Homo sapiens, UniProt Q01892 1-262); conditions: protein: recombinant; tags: N-terminal GST; dsDNA, one strand shown
# How it was run: as §1
# ELK3 = biological target: T6, ELK3 (Homo sapiens, UniProt P41970 1-407); conditions: protein: recombinant; tags: N-terminal GST; dsDNA, one strand shown
# T6 sequence: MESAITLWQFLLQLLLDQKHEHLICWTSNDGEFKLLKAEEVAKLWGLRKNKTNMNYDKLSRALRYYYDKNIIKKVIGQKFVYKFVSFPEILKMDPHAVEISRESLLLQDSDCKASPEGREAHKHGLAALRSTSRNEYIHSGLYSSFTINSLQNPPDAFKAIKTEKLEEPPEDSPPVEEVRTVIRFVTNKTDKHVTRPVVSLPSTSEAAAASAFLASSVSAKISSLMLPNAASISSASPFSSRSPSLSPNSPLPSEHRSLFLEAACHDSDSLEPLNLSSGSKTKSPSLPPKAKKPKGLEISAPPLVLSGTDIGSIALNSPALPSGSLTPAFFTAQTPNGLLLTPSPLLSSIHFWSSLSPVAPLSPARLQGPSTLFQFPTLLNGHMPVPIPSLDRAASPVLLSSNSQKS
# How it was run: as §1
# FEV = biological target: T7, FEV (Homo sapiens, UniProt Q99581 1-238); conditions: protein: recombinant; tags: N-terminal GST; dsDNA, one strand shown
# T7 sequence: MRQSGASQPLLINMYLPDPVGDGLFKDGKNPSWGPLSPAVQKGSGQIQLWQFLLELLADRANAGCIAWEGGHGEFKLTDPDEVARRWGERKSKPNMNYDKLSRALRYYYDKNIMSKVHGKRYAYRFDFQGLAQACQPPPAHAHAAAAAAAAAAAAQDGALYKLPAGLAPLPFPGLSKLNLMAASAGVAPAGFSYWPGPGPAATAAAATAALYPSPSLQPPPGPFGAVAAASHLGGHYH
# How it was run: as §1
# ETV5 = ETV5 (Homo sapiens, UniProt P41161 1-510); conditions: protein: recombinant; tags: N-terminal GST; dsDNA, one strand shown
# How it was run: as §1
# HSF1 = HSF1 (Homo sapiens, UniProt Q00613 1-529); conditions: protein: recombinant; tags: N-terminal GST; chain copies: 3; dsDNA, one strand shown
# How it was run: as §1
# SPIC = biological target: T8, SPIC (Homo sapiens, UniProt Q8N5J4 1-248); conditions: protein: recombinant; tags: N-terminal GST; dsDNA, one strand shown
# T8 sequence: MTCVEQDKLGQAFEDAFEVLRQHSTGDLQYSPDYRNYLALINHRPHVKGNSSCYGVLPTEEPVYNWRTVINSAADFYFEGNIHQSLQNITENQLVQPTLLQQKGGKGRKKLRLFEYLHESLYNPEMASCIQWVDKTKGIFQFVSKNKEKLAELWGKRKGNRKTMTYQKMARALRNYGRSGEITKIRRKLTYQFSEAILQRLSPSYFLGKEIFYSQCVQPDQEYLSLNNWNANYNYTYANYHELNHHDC
# How it was run: as §1
# ELF4 = ELF4 (Homo sapiens, UniProt Q99607 1-663); conditions: protein: recombinant; tags: N-terminal GST; dsDNA, one strand shown
# How it was run: as §1
# ELK4 = biological target: T9, ELK4 (Homo sapiens, UniProt P28324-2 1-405); conditions: protein: recombinant; tags: N-terminal GST; dsDNA, one strand shown
# T9 sequence: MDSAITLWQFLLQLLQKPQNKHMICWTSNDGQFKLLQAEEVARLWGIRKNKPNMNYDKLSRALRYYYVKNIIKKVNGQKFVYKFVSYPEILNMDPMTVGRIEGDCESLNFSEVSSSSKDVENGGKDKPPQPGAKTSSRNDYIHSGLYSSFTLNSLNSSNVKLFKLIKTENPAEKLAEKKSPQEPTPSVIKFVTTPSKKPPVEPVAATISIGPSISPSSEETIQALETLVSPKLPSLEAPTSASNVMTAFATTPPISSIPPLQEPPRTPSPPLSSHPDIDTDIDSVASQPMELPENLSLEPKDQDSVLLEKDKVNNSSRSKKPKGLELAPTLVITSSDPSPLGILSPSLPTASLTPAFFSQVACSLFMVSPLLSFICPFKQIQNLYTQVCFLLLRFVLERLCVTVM
# How it was run: as §1
# ETV2 = biological target: T10, ETV2 (Homo sapiens, UniProt O00321 1-342); conditions: protein: recombinant; tags: N-terminal GST; dsDNA, one strand shown
# T10 sequence: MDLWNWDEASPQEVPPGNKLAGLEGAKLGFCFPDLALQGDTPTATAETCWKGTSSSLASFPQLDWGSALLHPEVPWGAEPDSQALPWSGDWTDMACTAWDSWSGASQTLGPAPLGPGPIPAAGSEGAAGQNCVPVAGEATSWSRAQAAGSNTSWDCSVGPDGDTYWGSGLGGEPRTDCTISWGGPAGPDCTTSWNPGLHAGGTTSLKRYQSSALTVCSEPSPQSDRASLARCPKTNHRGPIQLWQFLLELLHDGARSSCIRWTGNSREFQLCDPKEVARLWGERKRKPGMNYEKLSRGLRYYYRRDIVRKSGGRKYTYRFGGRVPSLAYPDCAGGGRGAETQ
# How it was run: as §1
# ELF3 = biological target: T11, ELF3 (Homo sapiens, UniProt P78545 1-371); conditions: protein: recombinant; tags: N-terminal GST; dsDNA, one strand shown
# T11 sequence: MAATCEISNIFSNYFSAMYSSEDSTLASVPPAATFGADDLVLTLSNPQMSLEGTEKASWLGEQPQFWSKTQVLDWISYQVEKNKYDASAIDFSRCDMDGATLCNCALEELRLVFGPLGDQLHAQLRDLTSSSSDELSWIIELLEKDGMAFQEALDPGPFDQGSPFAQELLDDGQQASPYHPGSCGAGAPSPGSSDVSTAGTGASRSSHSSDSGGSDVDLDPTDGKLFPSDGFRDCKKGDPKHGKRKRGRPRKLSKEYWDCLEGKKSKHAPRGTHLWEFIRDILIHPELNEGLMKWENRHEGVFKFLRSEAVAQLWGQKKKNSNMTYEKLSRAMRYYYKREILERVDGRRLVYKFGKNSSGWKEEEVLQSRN
# How it was run: as §1
# CRX = CRX (Homo sapiens, UniProt O43186 1-299); conditions: protein: recombinant; tags: N-terminal GST; dsDNA, one strand shown
# How it was run: as §1
# ETV1 = ETV1 (Homo sapiens, UniProt P50549 1-477); conditions: protein: recombinant; tags: N-terminal GST; dsDNA, one strand shown
# How it was run: as §1
# Chain of ELF4 (Q99607 whole entry): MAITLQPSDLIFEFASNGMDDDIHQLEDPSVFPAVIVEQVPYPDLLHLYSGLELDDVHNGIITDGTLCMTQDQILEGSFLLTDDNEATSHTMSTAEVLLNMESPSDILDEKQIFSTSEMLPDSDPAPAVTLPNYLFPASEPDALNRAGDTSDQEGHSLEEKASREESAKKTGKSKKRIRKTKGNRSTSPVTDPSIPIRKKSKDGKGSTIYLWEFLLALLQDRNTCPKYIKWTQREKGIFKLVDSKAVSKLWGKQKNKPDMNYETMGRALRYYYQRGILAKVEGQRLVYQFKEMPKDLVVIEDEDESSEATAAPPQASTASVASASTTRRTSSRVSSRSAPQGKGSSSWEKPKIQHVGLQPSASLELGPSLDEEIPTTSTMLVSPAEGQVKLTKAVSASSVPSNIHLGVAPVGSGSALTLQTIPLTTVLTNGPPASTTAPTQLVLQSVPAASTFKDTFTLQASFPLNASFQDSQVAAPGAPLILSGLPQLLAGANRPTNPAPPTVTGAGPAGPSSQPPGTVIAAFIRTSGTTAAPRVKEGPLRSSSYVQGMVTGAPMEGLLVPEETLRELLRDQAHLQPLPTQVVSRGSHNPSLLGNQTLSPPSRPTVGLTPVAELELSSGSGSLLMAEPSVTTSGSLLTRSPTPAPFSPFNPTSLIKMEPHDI
# Chain of CRX (O43186 whole entry): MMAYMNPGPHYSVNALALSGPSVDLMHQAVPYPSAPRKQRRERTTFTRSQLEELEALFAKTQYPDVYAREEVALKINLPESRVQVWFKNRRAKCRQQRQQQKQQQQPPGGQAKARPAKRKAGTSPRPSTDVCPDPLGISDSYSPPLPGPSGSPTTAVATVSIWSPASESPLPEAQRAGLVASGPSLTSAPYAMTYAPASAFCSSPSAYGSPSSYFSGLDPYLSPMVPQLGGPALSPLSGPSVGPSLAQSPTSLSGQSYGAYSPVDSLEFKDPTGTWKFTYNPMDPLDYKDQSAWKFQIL
# Chain of HSF1 (Q00613 whole entry): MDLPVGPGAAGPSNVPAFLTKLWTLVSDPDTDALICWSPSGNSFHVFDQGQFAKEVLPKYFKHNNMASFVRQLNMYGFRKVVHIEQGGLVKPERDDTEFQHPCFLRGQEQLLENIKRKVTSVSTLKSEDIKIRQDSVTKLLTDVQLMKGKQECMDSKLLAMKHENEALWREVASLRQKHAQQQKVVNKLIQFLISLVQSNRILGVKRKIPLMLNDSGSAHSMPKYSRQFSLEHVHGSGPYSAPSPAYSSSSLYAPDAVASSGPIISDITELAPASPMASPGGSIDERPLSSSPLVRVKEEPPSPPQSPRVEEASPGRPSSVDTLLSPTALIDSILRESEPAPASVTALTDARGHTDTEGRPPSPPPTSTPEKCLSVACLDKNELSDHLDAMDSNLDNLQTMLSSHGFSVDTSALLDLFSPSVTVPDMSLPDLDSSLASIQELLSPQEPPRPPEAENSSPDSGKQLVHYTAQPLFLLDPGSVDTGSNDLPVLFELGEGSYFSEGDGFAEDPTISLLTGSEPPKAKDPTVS
# Chain of ETV1 (P50549 whole entry): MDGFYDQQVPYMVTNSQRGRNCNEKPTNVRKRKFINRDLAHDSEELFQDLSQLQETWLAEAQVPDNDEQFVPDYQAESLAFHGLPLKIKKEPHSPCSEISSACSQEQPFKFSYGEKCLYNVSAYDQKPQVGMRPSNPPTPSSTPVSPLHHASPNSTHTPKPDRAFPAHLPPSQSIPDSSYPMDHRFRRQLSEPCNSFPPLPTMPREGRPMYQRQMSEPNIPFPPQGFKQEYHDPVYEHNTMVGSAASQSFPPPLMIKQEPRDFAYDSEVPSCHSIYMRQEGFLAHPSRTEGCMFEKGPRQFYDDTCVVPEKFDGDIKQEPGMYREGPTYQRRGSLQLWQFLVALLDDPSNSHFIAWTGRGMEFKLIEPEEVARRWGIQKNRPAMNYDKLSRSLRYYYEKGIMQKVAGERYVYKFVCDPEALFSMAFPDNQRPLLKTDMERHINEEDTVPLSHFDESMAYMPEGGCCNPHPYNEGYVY
# Chain of ELF1 (P32519 whole entry): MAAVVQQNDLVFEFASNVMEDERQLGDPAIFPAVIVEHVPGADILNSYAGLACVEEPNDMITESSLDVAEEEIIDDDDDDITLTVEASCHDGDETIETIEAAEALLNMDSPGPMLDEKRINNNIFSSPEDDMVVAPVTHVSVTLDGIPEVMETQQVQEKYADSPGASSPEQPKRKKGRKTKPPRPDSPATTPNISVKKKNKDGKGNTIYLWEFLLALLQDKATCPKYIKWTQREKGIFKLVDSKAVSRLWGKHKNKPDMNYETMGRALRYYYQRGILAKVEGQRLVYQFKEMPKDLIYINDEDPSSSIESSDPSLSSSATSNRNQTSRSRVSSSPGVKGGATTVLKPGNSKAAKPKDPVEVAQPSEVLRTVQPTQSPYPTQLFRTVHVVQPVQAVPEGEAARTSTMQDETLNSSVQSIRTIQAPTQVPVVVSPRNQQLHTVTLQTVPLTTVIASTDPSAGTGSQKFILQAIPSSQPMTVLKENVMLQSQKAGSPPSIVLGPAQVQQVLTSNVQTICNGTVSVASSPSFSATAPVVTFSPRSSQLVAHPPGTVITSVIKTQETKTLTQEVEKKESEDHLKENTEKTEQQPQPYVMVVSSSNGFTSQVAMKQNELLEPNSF
# Chain of SPIB (Q01892 whole entry): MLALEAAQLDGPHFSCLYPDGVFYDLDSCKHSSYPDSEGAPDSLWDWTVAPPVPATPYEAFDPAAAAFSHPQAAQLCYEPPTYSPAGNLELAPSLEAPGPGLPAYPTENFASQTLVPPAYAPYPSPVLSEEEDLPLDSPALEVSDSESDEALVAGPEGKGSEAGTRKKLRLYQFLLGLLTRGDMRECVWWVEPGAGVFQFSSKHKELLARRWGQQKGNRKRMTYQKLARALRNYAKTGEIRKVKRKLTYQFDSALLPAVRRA
# Chain of ETV5 (P41161 whole entry): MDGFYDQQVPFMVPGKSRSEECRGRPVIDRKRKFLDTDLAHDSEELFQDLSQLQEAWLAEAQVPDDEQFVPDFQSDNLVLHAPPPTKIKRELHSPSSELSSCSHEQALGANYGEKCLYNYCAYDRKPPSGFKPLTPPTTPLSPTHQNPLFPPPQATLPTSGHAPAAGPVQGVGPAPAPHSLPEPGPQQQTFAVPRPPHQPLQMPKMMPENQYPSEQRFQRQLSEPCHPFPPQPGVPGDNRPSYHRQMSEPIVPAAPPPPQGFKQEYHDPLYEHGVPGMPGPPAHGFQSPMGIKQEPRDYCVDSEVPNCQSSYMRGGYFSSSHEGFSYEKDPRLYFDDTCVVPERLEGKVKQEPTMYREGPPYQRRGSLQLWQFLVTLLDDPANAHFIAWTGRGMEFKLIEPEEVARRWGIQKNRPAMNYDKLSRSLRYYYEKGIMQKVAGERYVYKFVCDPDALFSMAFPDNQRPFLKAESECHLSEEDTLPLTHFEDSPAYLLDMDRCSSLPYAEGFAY
sequence,measurement,setting,value
ATCTAC,binding signal,FLI1,"1.2 fold enrichment (6-mer frequency, TF over GST control)"
same,binding signal,ELK1,"1.38 fold enrichment (6-mer frequency, TF over GST control)"
same,binding signal,GABPA,"1.22 fold enrichment (6-mer frequency, TF over GST control)"
same,binding signal,ERG,"1.2 fold enrichment (6-mer frequency, TF over GST control)"
same,binding signal,ELF1,"1.34 fold enrichment (6-mer frequency, TF over GST control)"
same,binding signal,EHF,"1.25 fold enrichment (6-mer frequency, TF over GST control)"
same,binding signal,SPI1,"1.34 fold enrichment (6-mer frequency, TF over GST control)"
same,binding signal,SPIB,"1.35 fold enrichment (6-mer frequency, TF over GST control)"
same,binding signal,ELK3,"1.27 fold enrichment (6-mer frequency, TF over GST control)"
same,binding signal,FEV,"1.33 fold enrichment (6-mer frequency, TF over GST control)"
same,binding signal,ETV5,"1.25 fold enrichment (6-mer frequency, TF over GST control)"
same,binding signal,HSF1,"1.43 fold enrichment (6-mer frequency, TF over GST control)"
same,binding signal,SPIC,"1.34 fold enrichment (6-mer frequency, TF over GST control)"
same,binding signal,ELF4,"1.27 fold enrichment (6-mer frequency, TF over GST control)"
same,binding signal,ELK4,"1.11 fold enrichment (6-mer frequency, TF over GST control)"
same,binding signal,ETV2,"1.29 fold enrichment (6-mer frequency, TF over GST control)"
same,binding signal,ELF3,"1.33 fold enrichment (6-mer frequency, TF over GST control)"
same,binding signal,CRX,"1.5 fold enrichment (6-mer frequency, TF over GST control)"
same,binding signal,ETV1,"1.26 fold enrichment (6-mer frequency, TF over GST control)"
